Records with an inconclusive call do not appear. A call without a number means that no potency is given here. A number with no mark means an inactive call. Activity calls are given as the source filed them. Calls come from the whole dose curve; as a rule, active = well fitted curve in the direction sought with a large enough effect in the repeat runs; inconclusive = weak or mixed curves; inactive = no such curve, though single readings can be large; an effect the other way counts as inactive or inconclusive. Non-standard residues stand in square brackets, D forms with d. Residues, ends and D or L forms follow the SMILES beside them. *: point of attachment. Sta = CC(C)C[C@H](N)[C@@H](O)CC(=O)O; Isovaleryl = CC(C)CC(=O)*
System: not listed separately
Experiment: qHTS assay to identify small molecule antagonists of the estrogen receptor alpha (ER-alpha) signaling pathway using the BG1 cell line in the presence of 0.1 nM 17-beta-estradiol - cell viability counter screen (AID 1259241); note: nearly all actives have a fitted effect of over 40% in size
Settings: VM7Luc4E2 (BG1) viability, CellTiter-Fluor protease, 22 h, 0.1 nM estradiol agonist added; series mostly up to 92.4 µM
How it was run: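 Live-cell protease activity (CellTiter-Fluor fluorescence, 30 min) was read in the same wells after VM7Luc4E2 cells had been exposed to compounds with 0.1 nM 17beta-estradiol for 22 hr at 37C.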

Compound	outcome	activity change, negative = cytotoxicity
CCCC(=O)C(CC)Sc1ccoc1C (stereo unspecified)	inactive	
COc1cc(OC)cc(OC)c1	inactive	
c1cc2ccc3ccc4ccc5cccc6c(c1)c2c3c4c56		10.7% [at 3.27 µM]
COc1cc(S(N)(=O)=O)cc(C(=O)O)c1OC	inactive	
CCOCCOCCOC(C)=O	inactive	
COC(=O)C(c1ccccc1Cl)N1CCc2sccc2C1 (stereo unspecified)	inactive	
CCCCC(CC)COC(=O)CC#N (stereo unspecified)	inactive	
CCCCCCCC(=O)N(C)C	inactive	
CC(C)(C)c1ccc(N)cc1	inactive	
CCCC(=O)CC	inactive	
CC1=C(O)C(=O)CO1	inactive	
CC(=O)SC[C@@H](C)C(=O)N1CCC[C@H]1C(=O)N[C@@H](Cc1ccccc1)C(=O)O	inactive	
Cc1cc2c(cc1CC(=O)c1sccc1S(=O)(=O)Nc1onc(C)c1Cl)OCO2	inactive	
CC(C)(C)C(=O)NCCCC(=O)O	inactive	
O=CN1CCCCC1	inactive	
COC(=O)c1ccccc1Cl	inactive	
CC/C=C/CCCCCCCCCCOC(C)=O	inactive	
C=CCN(CC=C)CC=C	inactive	

Compound	outcome	activity change, negative = cytotoxicity
C=CCON/C(CCC)=C1\C(=O)CC(C)(C)C(C(=O)OC)=C1O	inactive	
Nc1cc(S(=O)(=O)O)ccc1O	inactive	
CC/C=C\CCCCCCCCCCOC(C)=O	inactive	
Cc1cc(O)c(Cl)cc1C	inactive	
CCOC(=O)c1ccc(N(C)C)cc1	inactive	
O=C(O)CCCCCCCCCC(=O)O	inactive	
COc1cc(C(=O)NC2CCCNC2)cc(OC)c1OC (stereo unspecified)	inactive	
CCC(C)SSC(C)CC (stereo unspecified)	inactive	
O=S(=O)(O)CC(O)CCl (stereo unspecified)	inactive	
O=Cc1ccccc1S(=O)(=O)O	inactive	
CC(C)C(=O)Nc1cccc(C2CN3CCSC3=N2)c1 (stereo unspecified)	inactive	
CC(C)CC(=O)N[C@H](C(=O)N[C@H](C(=O)N[C@@H](CC(C)C)[C@@H](O)CC(=O)N[C@@H](C)C(=O)N[C@@H](CC(C)C)[C@@H](O)CC(=O)O)C(C)C)C(C)C (Isovaleryl-VV[Sta]A[Sta]-OH)	inactive	
O=C(O)CCC(=O)Nc1ccc(S(=O)(=O)Nc2nccs2)cc1	inactive	
Cc1ccc(Br)cc1	inactive	
CC(C)C(C)C	inactive	
CC(=O)Nc1ccc(S(=O)(=O)Nc2cc(C)on2)cc1	inactive	
C=CC(=O)OCC[N+](C)(C)C	inactive	

System: not listed separately
Experiment: qHTS assay to identify small molecule antagonists of the androgen receptor (AR) signaling pathway using the MDA cell line in the presence of 0.5 nM R1881 - cell viability counter screen (AID 1259242); note: nearly all actives have a fitted effect of over 45% in size
Settings: MDA-kb2 viability, CellTiter-Fluor protease fluorescence, 16 h; series mostly up to 92.4 µM
How it was run: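 R1881 at 0.5 nM final stimulated MDA-kb2 cells during 16 hr compound treatment at 37C. Cytotoxicity read: CellTiter-Fluor fluorescence after 30 min.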

Compound	outcome
CCCC(=O)C(CC)Sc1ccoc1C (stereo unspecified)	inactive
CCNC(=O)C(C)OC(=O)Nc1ccccc1 (stereo unspecified)	inactive
COc1cc(OC)cc(OC)c1	inactive
CCCCCCCC(=O)N(C)C	inactive
CC(C)=CCC/C(C)=C\C#N	inactive
Cc1cc2c(cc1CC(=O)c1sccc1S(=O)(=O)Nc1onc(C)c1Cl)OCO2	inactive
Nc1cc(S(=O)(=O)O)ccc1O	inactive
Cc1cc(O)c(Cl)cc1C	inactive
CCC(C)(C)C	inactive
O=C(O)CCCCCCCCCC(=O)O	inactive
COc1cc(C(=O)NC2CCCNC2)cc(OC)c1OC (stereo unspecified)	inactive
CC(C)C(=O)Nc1cccc(C2CN3CCSC3=N2)c1 (stereo unspecified)	inactive
CC(C)CC(=O)N[C@H](C(=O)N[C@H](C(=O)N[C@@H](CC(C)C)[C@@H](O)CC(=O)N[C@@H](C)C(=O)N[C@@H](CC(C)C)[C@@H](O)CC(=O)O)C(C)C)C(C)C (Isovaleryl-VV[Sta]A[Sta]-OH)	inactive
O=C(O)CCC(=O)Nc1ccc(S(=O)(=O)Nc2nccs2)cc1	inactive

Target: Androgen receptor (Homo sapiens) (UniProt P10275)
Sequence (P10275 whole entry, looked up): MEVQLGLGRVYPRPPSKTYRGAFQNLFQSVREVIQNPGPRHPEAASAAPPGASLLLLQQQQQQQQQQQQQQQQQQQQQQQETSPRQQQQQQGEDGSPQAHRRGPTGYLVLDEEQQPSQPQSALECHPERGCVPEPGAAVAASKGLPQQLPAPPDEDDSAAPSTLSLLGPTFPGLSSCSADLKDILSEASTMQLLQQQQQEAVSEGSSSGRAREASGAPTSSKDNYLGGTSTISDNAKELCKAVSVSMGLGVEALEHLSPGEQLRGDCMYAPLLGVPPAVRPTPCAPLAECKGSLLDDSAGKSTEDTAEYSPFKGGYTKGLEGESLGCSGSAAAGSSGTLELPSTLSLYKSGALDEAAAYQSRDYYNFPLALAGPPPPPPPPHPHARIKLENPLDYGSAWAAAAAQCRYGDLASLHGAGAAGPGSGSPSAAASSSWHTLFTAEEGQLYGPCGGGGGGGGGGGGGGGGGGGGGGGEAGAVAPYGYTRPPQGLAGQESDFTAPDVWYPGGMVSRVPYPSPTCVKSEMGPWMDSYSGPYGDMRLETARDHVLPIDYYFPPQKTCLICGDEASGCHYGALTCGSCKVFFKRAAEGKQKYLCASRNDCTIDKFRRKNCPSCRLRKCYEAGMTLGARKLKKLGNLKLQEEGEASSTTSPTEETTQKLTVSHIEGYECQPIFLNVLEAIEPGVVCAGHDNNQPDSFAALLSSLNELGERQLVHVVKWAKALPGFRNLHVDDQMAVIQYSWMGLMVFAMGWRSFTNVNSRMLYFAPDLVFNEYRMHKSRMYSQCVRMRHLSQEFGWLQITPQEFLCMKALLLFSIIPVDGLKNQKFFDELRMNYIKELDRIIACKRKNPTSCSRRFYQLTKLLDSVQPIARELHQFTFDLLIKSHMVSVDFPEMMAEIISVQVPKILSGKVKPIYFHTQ
Experiment: qHTS assay to identify small molecule antagonists of the androgen receptor (AR) signaling pathway using the MDA cell line in the presence of 0.5 nM R1881 (AID 1259243); note: nearly all actives have a fitted effect of over 50% in size
Settings: MDA-kb2 MMTV-luciferase, R1881 0.5 nM, 16 h; series mostly up to 92.4 µM
How it was run: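 We exposed MDA-kb2 cells to compounds under 0.5 nM R1881 stimulation for 16 hr at 37C and quantified MMTV-driven luciferase by luminescence.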

Compound	Potency
CCCC(=O)C(CC)Sc1ccoc1C (stereo unspecified)	inactive
COc1cc(OC)cc(OC)c1	inactive
Nc1cc(S(=O)(=O)O)ccc1O	inactive
O=C(O)CCCCCCCCCC(=O)O	inactive
CC(C)C(=O)Nc1cccc(C2CN3CCSC3=N2)c1 (stereo unspecified)	inactive

Target: Estrogen receptor (Homo sapiens) (UniProt P03372)
Sequence (P03372 whole entry, looked up): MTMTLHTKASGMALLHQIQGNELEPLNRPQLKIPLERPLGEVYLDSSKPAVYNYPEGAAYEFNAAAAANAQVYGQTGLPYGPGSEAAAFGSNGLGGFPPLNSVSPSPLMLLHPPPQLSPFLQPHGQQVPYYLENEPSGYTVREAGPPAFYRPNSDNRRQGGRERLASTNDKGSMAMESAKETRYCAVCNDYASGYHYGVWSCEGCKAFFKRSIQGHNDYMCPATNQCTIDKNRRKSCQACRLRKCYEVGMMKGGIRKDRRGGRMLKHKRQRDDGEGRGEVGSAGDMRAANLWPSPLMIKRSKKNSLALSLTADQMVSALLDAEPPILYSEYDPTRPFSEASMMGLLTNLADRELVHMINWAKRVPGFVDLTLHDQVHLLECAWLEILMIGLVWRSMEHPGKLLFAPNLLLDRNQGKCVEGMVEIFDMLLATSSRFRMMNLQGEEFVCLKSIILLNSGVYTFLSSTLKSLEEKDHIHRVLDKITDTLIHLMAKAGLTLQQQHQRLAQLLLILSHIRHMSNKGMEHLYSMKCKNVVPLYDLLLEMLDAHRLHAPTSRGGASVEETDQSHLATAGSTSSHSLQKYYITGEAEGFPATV
Experiment: qHTS assay to identify small molecule antagonists of the estrogen receptor alpha (ER-alpha) signaling pathway using the BG1 cell line in the presence of 0.1 nM 17-beta-estradiol (AID 1259244); note: nearly all actives have a fitted effect of over 50% in size
Settings: VM7Luc4E2 (BG1) ERE-luciferase, antagonist mode, 0.1 nM E2, 22 h; series mostly up to 92.4 µM
How it was run: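 VM7Luc4E2; 4xERE-luciferase; 0.1 nM E2 final; 22 h co-incubation, 37C; ONE-Glo luminescence after 30 min at room temperature.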

Compound	outcome
CCCC(=O)C(CC)Sc1ccoc1C (stereo unspecified)	inactive
CCNC(=O)C(C)OC(=O)Nc1ccccc1 (stereo unspecified)	inactive
COc1cc(OC)cc(OC)c1	inactive
COc1cc(S(N)(=O)=O)cc(C(=O)O)c1OC	inactive
CCCCC(CC)COC(=O)CC#N (stereo unspecified)	inactive
CCCCCCCC(=O)N(C)C	inactive
CC(C)=CCC/C(C)=C\C#N	inactive
CC(C)(C)c1ccc(N)cc1	inactive
CCCC(=O)CC	inactive
CC1=C(O)C(=O)CO1	inactive
CC(=O)SC[C@@H](C)C(=O)N1CCC[C@H]1C(=O)N[C@@H](Cc1ccccc1)C(=O)O	inactive
Cc1cc2c(cc1CC(=O)c1sccc1S(=O)(=O)Nc1onc(C)c1Cl)OCO2	inactive
CC(C)(C)C(=O)NCCCC(=O)O	inactive
O=CN1CCCCC1	inactive
CC/C=C/CCCCCCCCCCOC(C)=O	inactive
Nc1cc(S(=O)(=O)O)ccc1O	inactive
CC/C=C\CCCCCCCCCCOC(C)=O	inactive
Cc1cc(O)c(Cl)cc1C	inactive
CCOC(=O)c1ccc(N(C)C)cc1	inactive
CCC(C)(C)C	inactive
O=C(O)CCCCCCCCCC(=O)O	inactive
CCC(C)SSC(C)CC (stereo unspecified)	inactive
O=S(=O)(O)CC(O)CCl (stereo unspecified)	inactive
CC(C)C(=O)Nc1cccc(C2CN3CCSC3=N2)c1 (stereo unspecified)	inactive
Cc1ccc(Br)cc1	inactive
CC(=O)Nc1ccc(S(=O)(=O)Nc2cc(C)on2)cc1	inactive
C=CC(=O)OCC[N+](C)(C)C	inactive
